The results in this text go back to PubChem BioAssay (NCATS).

Where “and” joins values, the source holds several entries; their conditions need not be identical. Equal values may be shown once. Records with an inconclusive call do not appear. Calls of active or inactive are those of the source. Unless noted, calls follow the shape of the dose curve; as a rule, active = well fitted curve in the direction sought with a large enough effect; inconclusive = small, poorly fitted or top-dose-only effect, or another doubt; inactive = no such curve, though single readings can be large; an effect the other way counts as inactive or inconclusive.

Experiment [1] is described as follows: qHTS Assay for Identification of Small Molecule Agonists for NFkB Signaling Pathway. (AID 624478).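 Also: compounds tested together with TNF alpha at its EC50 of 10 pM; 0% is about no effect.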 The essentials: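 Assay medium contained 0.5% FBS and 10 mM HEPES pH 7.3. Compounds were added together with TNF alpha (10 pM final), incubated 5 h at 37 C, and the beta-lactamase signal was measured fluorometrically.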
On the technique in general: In qHTS, concentration-response curves come from the screen itself.

The nature of experiment [2]: qHTS Assay for Identification of Small Molecule Antagonists for NFkB Signaling Pathway. (AID 624479; calls by dose curve;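 also: pathway stimulated with TNF alpha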; also: potency is read from the fitted curve at half-maximal effect).
The nature of experiment [3]: Cell Proliferation Assay against the HBL1 Cell Line (AID 651646).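 Also: cells exposed to compound for 48 h before reading.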 The note with it: HBL1 DLBCL cells; at 46.1 µM (top of the series) unless noted. The essentials: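 CellTiter-Glo luminescence after 48 h compound exposure at 37C gives percent activity, with DMSO as 100% and 9.2 uM bortezomib final as 0%. Cells: 500 log-phase HBL1 per well, RPMI plus 5% FBS.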
A short description of experiment [4]: Cell Proliferation Assay against the TMD8 Cell Line (Caspase readout at 16 hrs) (AID 651712).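 Also: 0% = DMSO and 100% = 9.2 µM bortezomib caspase activation.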 The essentials:
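Caspase-Glo luminescence measured apoptosis after a 16 h, 37 C compound exposure of TMD8 cells (500 cells/well, 5% FBS RPMI). DMSO set 0% and bortezomib at 9.2 uM final set 100% activity.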

The nature of experiment [5]: Cell Proliferation Assay against the TMD8 Cell Line (Caspase readout at 8 hrs) (AID 651713).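 Also: 0% = DMSO and 100% = 9.2 µM bortezomib caspase signal.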 A digest of the protocol:
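Luminescent caspase 3/7 assay; TMD8 cells, 8 h treatment at 37C, 5% CO2. Normalisation: DMSO 0%, 9.2 uM bortezomib 100%.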

The target of experiment [6] is Tyrosine-protein kinase Yes (Homo sapiens) (UniProt P07947). Kind of experiment: qHTS for small molecule inhibitors of Yes1 kinase: Primary Screen (AID 686947). Also: nearly all actives have a fitted effect of over 60% in size. Also: potency is read from the fitted curve at half-maximal effect. The essentials: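 In this qHTS format, inhibition is expressed relative to DMSO controls with enzyme (maximum) and without enzyme (minimum). The 60 min room-temperature reaction uses 0.1 mM ATP, with ADP detected by luminescence.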
Tyrosine-protein kinase Yes (Homo sapiens), sequence (P07947 whole entry, looked up): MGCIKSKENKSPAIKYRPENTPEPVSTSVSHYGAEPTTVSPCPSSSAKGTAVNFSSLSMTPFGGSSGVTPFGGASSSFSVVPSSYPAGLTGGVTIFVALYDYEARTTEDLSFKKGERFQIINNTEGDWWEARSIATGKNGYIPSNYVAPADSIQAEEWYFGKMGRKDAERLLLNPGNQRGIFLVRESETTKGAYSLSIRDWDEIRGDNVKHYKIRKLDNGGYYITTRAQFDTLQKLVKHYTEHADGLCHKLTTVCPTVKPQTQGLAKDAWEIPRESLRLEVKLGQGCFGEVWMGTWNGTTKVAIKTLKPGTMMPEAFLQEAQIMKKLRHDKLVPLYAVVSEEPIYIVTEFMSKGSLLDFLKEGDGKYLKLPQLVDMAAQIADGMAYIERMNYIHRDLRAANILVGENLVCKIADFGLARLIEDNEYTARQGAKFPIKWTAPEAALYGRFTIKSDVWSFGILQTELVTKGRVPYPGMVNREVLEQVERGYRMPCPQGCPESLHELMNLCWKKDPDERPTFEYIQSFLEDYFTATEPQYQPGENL

A short description of experiment [7]: qHTS for small molecule inhibitors of Yes1 kinase: Counter Assay (AID 686950).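 Also: no kinase present so only ADP-Glo detection of a fixed ADP amount is tested; luminescence from ADP-Glo reporting ADP in a fixed ATP and ADP mixture; 0% = DMSO wells with ATP plus ADP and -100% = ATP-only wells without ADP.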 The essentials: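 ADP-Glo luminescence read after a 60 min room-temperature incubation of compound with an ATP/ADP mix (0.08 mM/0.02 mM) and no kinase, following a 20 min compound preincubation. Signal scaled between ATP+ADP (max) and 0.1 mM ATP-only (min) wells; Tris pH 7.5, Mg2+, DTT.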

Experiment [8] is described as follows: Cell Proliferation Assay against the TMD8 Cell Line (AID 651645).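 Also: cells exposed to compound for 48 h before reading.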 The conditions noted are these: TMD8 DLBCL cell line proliferation/viability; at 46.1 µM (top of the series) unless noted. A digest of the protocol:
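500 TMD8 cells/well, RPMI + Glutamax, no phenol red, 5% FBS; cpd added immediately; 48 h, 37C, 5% CO2; CellTiter-Glo, luminescence. Controls: DMSO = 100%, bortezomib 9.2 uM final = 0%.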

Experiment [9] can be described thus: qHTS assay for small molecule agonists of the antioxidant response element (ARE) signaling pathway (AID 651741; active = well fitted activation curve with a large enough effect in the signal ratio; the % refers to the signal ratio; also: % of control where 0% means no effect). A digest of the protocol: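 Agonist activity is measured as ARE-driven beta-lactamase expression in a stable HepG2 reporter line, using 16 h compound treatment at 37 C and a FRET substrate fluorescence readout after 2 h.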
Experiment [10] is described as follows: qHTS assay for small molecule activators of the p53 signaling pathway (AID 651743; active = well fitted activation curve with a large enough effect in the signal ratio, not every such curve was filed as active; the % refers to the signal ratio; also: % of control where 0% means no effect). The note with it: HCT-116 p53RE-bla, beta-lactamase FRET ratio, 16 h; activation: stronger effect = higher value. A digest of the protocol: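 A beta-lactamase reporter under p53 response element control, stably carried by HCT-116 cells, reported pathway activation. Test compounds were applied for 16 hours at 37 C, and fluorescence was measured 2 hours after adding the B/G FRET substrate.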

Experiment [11] is described as follows: qHTS assay for small molecule activators of the nuclear factor-kappa B (NF-kB) signaling pathway (AID 651749; active = well fitted activation curve with a large enough effect in the signal ratio; the % refers to the signal ratio; also: % of control where 0% means no effect). The note with it: NF-kB-bla ME-180 cells, beta-lactamase FRET ratio, 16 h; stronger effect = higher value. The essentials: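 FRET-based beta-lactamase detection in ME-180 cells reports NF-kB response-element-driven transcription following overnight (16 hr) compound treatment.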

Experiment [12] is described as follows: qHTS assay for small molecule disruptors of the mitochondrial membrane potential - 1 hr assay (AID 651754; calls by dose curve; also: % is scaled to controls: 0 for no effect and ±100 for the full control effect; nearly all actives have a fitted effect of over 35% in size). The essentials:
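In this qHTS format, a 1 hr compound treatment of HepG2 cells precedes Mito-MPS staining, and membrane potential is judged from aggregate (red) against monomer (green) fluorescence intensity.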

Experiment [13] is described as follows: qHTS assay for small molecule disruptors of the mitochondrial membrane potential - 5 hr assay (AID 651755; calls by dose curve; also: % is scaled to controls: 0 for no effect and ±100 for the full control effect; nearly all actives have a fitted effect of over 40% in size). The essentials: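 Membrane-potential dye readout: red aggregate (540 ex/590 em) versus green monomer (490 ex/535 em) fluorescence after 30 min dye loading, following 5 hr compound exposure at 37C of overnight-plated HepG2 cells.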
In experiment [14] the target is Tumor necrosis factor (Homo sapiens) (UniProt P01375). Kind of experiment: qHTS assay to identify small molecules that stimulate Tumor Necrosis Factor-alpha (TNF-alpha) secretion (AID 651757; active = well fitted curve in the direction sought with a large enough effect in the signal ratio; the % refers to the signal ratio; also: 0% is about no effect). A digest of the protocol: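 Using 3000 THP-1 cells per well, compounds and controls were applied for 17 hrs at 37 C. Detection followed with two labeled anti-TNF-alpha antibodies (cryptate donor, XL665 acceptor) for 3 hr at room temperature, measured by TR-FRET.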
Tumor necrosis factor (Homo sapiens), sequence (P01375 whole entry, looked up): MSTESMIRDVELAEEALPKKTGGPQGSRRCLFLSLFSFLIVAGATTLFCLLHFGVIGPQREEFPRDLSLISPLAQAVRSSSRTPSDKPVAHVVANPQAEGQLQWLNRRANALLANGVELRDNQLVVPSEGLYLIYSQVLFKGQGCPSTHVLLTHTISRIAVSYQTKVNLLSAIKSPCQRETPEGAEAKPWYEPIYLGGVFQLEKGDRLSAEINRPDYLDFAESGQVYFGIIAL

Experiment [15] deals with Peroxisome proliferator-activated receptor alpha (Homo sapiens) (UniProt Q07869). In words: qHTS assay for small molecule agonists of the peroxisome proliferator-activated receptor alpha (PPARalpha) signaling pathway (AID 651778). Also: % of control where 0% means no effect. The conditions noted are these: PathHunter PPARalpha complementation, chemiluminescence, 6 h; stronger effect = higher value. The essentials:
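Chemiluminescence from complemented enzyme reported PPARalpha activation in cells after 6 hr of compound treatment at 37 C. The detection reagent was incubated for 60 min at room temperature, and compounds were scored as agonists.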

Experiment [16] deals with Nuclear receptor ROR-gamma (Homo sapiens) (UniProt P51449). In words: qHTS assay for small molecule antagonists of the retinoid-related orphan receptor gamma (ROR-gamma) signaling pathway (AID 651802).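 Also: CHO cells with doxycycline-induced ROR-gamma expression; luciferase reporter luminescence driven by ROR response element; % is scaled to controls: 0 for no effect and ±100 for the full control effect; nearly all actives have a fitted effect of over 60% in size.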 The essentials:
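Doxycycline-induced reporter activity in engineered CHO cells (TET-inducible ROR, RORE-LUC) was measured by luminescence after 16hr compound exposure at 37C.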

Experiment [17] has as its target Arylsulfatase A (Homo sapiens) (UniProt P15289). Kind of experiment: qHTS screen for enhancers of Arylsulfatase A (ASA1): LOPAC Validation Assay (AID 720538). Also: 0% is about no effect. The conditions noted are these: outcome: dose series up to 57.5 µM. The essentials: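 MLD patient fibroblasts (SV40, ASA-I179S), 1536-well; adhere 6 hrs; cpd 48h, 37 degree C, 5% CO2; pNCS 0.5mM final in lysis buffer, 14h RT; stop 1N NaOH final; fluor. Ex525/Em598.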

Experiment [18] is described as follows: qHTS for compounds that reverse cellular toxicity of Amyloid beta (A-beta) peptide in yeast: LOPAC Validation Assay (AID 720559).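 Also: plate controls were DMSO for no effect and equimolar ferric chloride plus clioquinol rescue for full effect.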 A digest of the protocol:
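Medium dispensed, compounds pinned, A-beta yeast suspension added; plates held at 30 C for 48 hr; absorbance measured at 600 nm to gauge growth; values scaled between DMSO and FeCl3/clioquinol (equimolar) controls.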

A short description of experiment [19]: qHTS for Activators of Parkin Expression: LOPAC Validation Assay (NLuc Reporter) (AID 720572). The essentials:
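Compound effects on Parkin promoter activity were measured as NanoLuc luminescence after 24 h at 37 C. The neuronal reporter line also carried FLuc, which was read first. LOPAC compounds were tested at 7 concentrations, with normalization to DMSO (0%) and positive control (100%).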

Peroxisome proliferator-activated receptor alpha (Homo sapiens), sequence (Q07869 whole entry, looked up): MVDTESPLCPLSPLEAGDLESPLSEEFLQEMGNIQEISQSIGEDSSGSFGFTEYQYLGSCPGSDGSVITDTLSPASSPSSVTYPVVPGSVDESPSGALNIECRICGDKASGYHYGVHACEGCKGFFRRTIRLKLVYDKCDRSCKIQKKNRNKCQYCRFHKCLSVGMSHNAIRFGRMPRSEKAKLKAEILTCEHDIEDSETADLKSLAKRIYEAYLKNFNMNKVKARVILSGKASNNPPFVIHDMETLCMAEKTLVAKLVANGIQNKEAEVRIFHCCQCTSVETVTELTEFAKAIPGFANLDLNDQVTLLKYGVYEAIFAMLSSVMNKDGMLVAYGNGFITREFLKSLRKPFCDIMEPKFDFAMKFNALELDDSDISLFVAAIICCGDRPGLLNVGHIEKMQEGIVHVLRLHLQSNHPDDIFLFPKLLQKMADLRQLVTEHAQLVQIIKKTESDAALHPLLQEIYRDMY
Nuclear receptor ROR-gamma (Homo sapiens), sequence (P51449 whole entry, looked up): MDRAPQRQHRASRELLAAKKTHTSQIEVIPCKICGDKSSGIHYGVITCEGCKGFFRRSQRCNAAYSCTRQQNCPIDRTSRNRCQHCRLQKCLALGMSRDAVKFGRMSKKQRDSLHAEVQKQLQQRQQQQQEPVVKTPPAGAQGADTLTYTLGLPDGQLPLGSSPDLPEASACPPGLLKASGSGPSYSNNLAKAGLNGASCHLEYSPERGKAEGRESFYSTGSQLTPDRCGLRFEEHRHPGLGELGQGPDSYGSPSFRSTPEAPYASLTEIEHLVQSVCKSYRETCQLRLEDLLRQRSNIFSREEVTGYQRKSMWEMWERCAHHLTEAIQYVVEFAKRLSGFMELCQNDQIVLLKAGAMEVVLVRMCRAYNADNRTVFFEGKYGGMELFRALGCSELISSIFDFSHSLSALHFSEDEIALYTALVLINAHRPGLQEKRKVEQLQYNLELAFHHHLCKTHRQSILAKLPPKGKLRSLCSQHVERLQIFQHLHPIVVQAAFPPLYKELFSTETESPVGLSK
Arylsulfatase A (Homo sapiens), sequence (P15289 whole entry, looked up): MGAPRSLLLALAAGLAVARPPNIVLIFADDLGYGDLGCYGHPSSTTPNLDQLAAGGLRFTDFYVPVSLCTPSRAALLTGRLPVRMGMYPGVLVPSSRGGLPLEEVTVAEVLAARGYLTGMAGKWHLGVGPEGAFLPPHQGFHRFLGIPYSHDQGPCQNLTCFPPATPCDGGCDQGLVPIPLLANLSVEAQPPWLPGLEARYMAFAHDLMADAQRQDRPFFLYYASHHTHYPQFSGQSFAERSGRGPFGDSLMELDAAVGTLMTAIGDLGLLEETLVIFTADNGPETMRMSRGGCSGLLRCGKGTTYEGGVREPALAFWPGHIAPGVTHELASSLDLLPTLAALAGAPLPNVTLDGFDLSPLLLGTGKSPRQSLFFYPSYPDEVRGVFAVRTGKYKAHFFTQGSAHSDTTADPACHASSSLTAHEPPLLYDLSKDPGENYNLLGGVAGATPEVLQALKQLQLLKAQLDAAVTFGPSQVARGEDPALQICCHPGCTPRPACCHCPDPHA

As for `CS(=O)(=O)c1cccc(CNc2nc(Nc3ccc4c(c3)CCC(=O)N4)ncc2C(F)(F)F)c1`, the result in experiment [1] and in experiment [7] was inactive. The Potency result in [2], in experiment [4] and in [5] was “inactive” in each case. The viability, percent of control in experiment [3] was determined as 120%. Further, the Potency in [6] is 0.972 µM (active).

Regarding `Cc1cnc(Nc2ccc(OCCN3CCCC3)cc2)nc1Nc1cccc(S(=O)(=O)NC(C)(C)C)c1`, the molecule was called inactive in experiment [1] and in experiment [7]. Further, the Potency entry in [2], in experiment [4], in experiment [5] and in experiment [6] was “inactive” in each case. In experiment [3], the viability, percent of control was determined as 65.3%.

Regarding `CCc1ccc(CCOc2ccc(CC3SC(=O)NC3=O)cc2)nc1` (stereo not given), the result in experiment [1] and in experiment [7] was inactive. Further, the Potency in [2] was 16.8 µM (active); in experiment [6], 1.73 µM (active). For the same molecule, the viability, percent of control in experiment [3] was 77.7%. In addition, the Potency entry in [5] was “inactive”.

For `O=S(=O)(N=Cc1c(O)ccc2ccccc12)c1cccs1`, the molecule was called inactive in experiment [1] and in experiment [7]. Also, the Potency result in [2], in [5] and in experiment [6] was “inactive” throughout. The viability, percent of control in experiment [3] was 72.6%.

As for `Oc1cccc(-c2nc(N3CCOCC3)c3oc4ncccc4c3n2)c1`, the outcome in experiment [1] and in [7] was inactive. In experiment [8], the viability (% of control) came out at 16.2%. Also, the viability, percent of control in experiment [3] stood at 42.6%. For the same molecule, the Potency result in experiment [6] is “inactive”.

As to `COc1ccc(C2=N[C@H](c3ccc(Cl)cc3)[C@H](c3ccc(Cl)cc3)N2C(=O)N2CCNC(=O)C2)c(OC(C)C)c1`, the outcome in experiment [1] and in experiment [7] was inactive. Besides, in experiment [8], the viability (% of control) worked out at 7.72%. The viability, percent of control in experiment [3] came to 66.4%. Besides, the Potency in experiment [6] was 12.2 µM (active).

As to `C#Cc1cccc(Nc2ncnc3cc(OCCOC)c(OCCOC)cc23)c1`, the result in [1] and in [7] was inactive. Besides, the viability (% of control) in experiment [8] was determined as 58%. The viability, percent of control in experiment [3] was 74.6%. The Potency result in [4] and in [5] was “inactive” throughout.

Turning to `Cc1ccc(-n2nc(C(C)(C)C)cc2NC(=O)Nc2ccc(OCCN3CCOCC3)c3ccccc23)cc1`, the result in [1] and in [7] was inactive. Moreover, the viability (% of control) in experiment [8] was 66.7%. Besides, in experiment [3], the viability, percent of control was found to be 65.5%. For the same molecule, in experiment [5], the Potency result was “inactive”.

On to `CCOc1cc(C=C2C(=O)N(c3ccccc3)N=C2C)cc(Cl)c1OCC(=O)OC`, for which the call in experiment [1] and in experiment [7] was inactive. The viability, percent of control in experiment [3] amounted to 46.9%. The Potency result in experiment [4] and in experiment [6] was “inactive” throughout.

Take `COc1ccc(COc2cc3oc(=O)c4cc(C(C)O)ccc4c3cc2OC)cc1` (stereo not given): the Potency result in experiment [2], in [4] and in [6] was “inactive” in each case. For the same molecule, the viability, percent of control in [3] stood at 45.7%. Also, the call in experiment [7] was inactive.

For the molecule `O=C(Nc1cccnc1)N1CCC(Cc2cccc(Oc3ccc(C(F)(F)F)cn3)c2)CC1`, the molecule was called inactive in [1] and in experiment [7]. The viability, percent of control in experiment [3] is 46.1%. Besides, the Potency result in experiment [6] was “inactive”.

Turning to `CCCCCCCc1ccc(CCc2cccc(O)c2C(=O)O)cc1`, the molecule was called inactive in experiment [1] and in experiment [7]. Also, in experiment [3], the viability, percent of control is 51.5%. Besides, in experiment [5], the Potency entry is “inactive”.

On to `CC(=O)Oc1ccccc1C(=O)O`, for which the Potency result in [9] and in [19] was “inactive” each time. Also, the activation was -2.89% (inactive) and -7.19% (inactive) and 1.5% (inactive) in experiment [10]; -1.39% (inactive) and 0.118% (inactive) and -2.43% (inactive) in experiment [11]. The result in experiment [12], in [13], in experiment [14], in experiment [16], in experiment [17] and in experiment [18] was inactive. The max response in experiment [15] is -3.17% (inactive) and 6.24% (inactive) and -1.09% (inactive).

In the case of `CS(=O)(=O)Oc1ccc2c(NC(N)=O)c(C(=O)c3ccc(Cl)cc3Cl)oc2c1`, the outcome in [1] and in [7] was inactive. Also, in [8], the viability (% of control) stood at 84.9%. Moreover, the viability, percent of control in [3] was determined as 78.9%. For the same molecule, the Potency entry in experiment [4], in experiment [5] and in experiment [6] was “inactive” each time.

`COCCNCCCn1c(C(=O)CF)c(-c2ccc(C)cc2)c2c(N)ncnc21`: the Potency entry in experiment [2], in experiment [4], in experiment [5] and in experiment [6] was “inactive” in each case. The viability (% of control) in experiment [8] is 75.8%. Also, in experiment [3], the viability, percent of control came out at 86.2%. The outcome in [7] was inactive.
